# Measurements reported in PubChem BioAssay (NCI).
# Compounds without any hit were thinned out: in the full panel of roughly 83,000, 20% have a hit.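 How to read the values: 0–100, growth inhibition (40 = 60% inhibited); 0, no net growth; -100 to 0, cell death (-40 = 40% of starting cells died; -100 = all dead).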 Unmarked numbers belong to inactive results. Calls of active or inactive are those of the source. How the source made its calls: active means growth percent below 10; inactive means the rest.
# Tested on: MDA-MB-468 breast
# Assay: NCI-60 one-dose screen, 48 h (100 = growth as untreated, 0 = no growth, -100 = all killed)
# Settings: 10 µM unless noted
row,SMILES,growth
1,Cc1c(F)cccc1NC(=O)c1sc2nc3c(cc2c1N)CCCCC3,14.8%
2,COc1cc2ncnc(Oc3cccc(NC(=O)Nc4cc(C(C)(C)C(F)(F)F)on4)c3)c2cc1OC,12.4%
3,COc1cc2nnn3c4ncccc4c(N=O)c3c2cc1OC,-50.9% (active)
4,COCCNC(C)=O,96.1%
5,CO[C@]12C=C/C(=C(/C(=O)OCc3cccnc3)C(=O)CCCCCCCC[C@@]3(OC)C=C/C(=C(/C(=O)OCc4cccnc4)C(=O)CCCCCCCC1)O3)O2,-4.86% (active)
6,O=C(Nc1cc(Cl)ccc1O)c1ccccc1Nc1ccnc(C(F)(F)F)c1,12.7%
7,CCOC(=O)c1cc2c(n1Cc1ccccc1OC)-c1oncc1CCC2,7.1% (active)
8,O=C1OCC2=C1C(c1cccc(C(F)(F)F)c1)c1cc3c(cc1N2CCO)OCCO3 (stereo not given),13.5%
9,COc1ccc(/C=C2\c3cc(OC)c(OC)c(OC)c3CC[C@@H]2O)cc1F,13.5%
10,CC(C)(C)Nc1nc2c(OCCc3ccccc3)cccn2c1-c1ccc(Cl)cc1,-22.4% (active)
11,COc1ccc(C/C(=C(\C)c2ccc(OCCN3CCCC3)cc2)c2ccc(OCCN3CCCC3)cc2)cc1,33.2%
12,N#CSCc1ccc(Cl)c(CSC#N)c1,51.5%
13,COc1ccccc1N1CCCCC1,118%
14,C#C[C@]1(O)CC[C@H]2[C@@H]3CC=C4c5sc(-c6cccc(O)c6)nc5CC[C@]4(C)[C@H]3CC[C@@]21C,1.79% (active)
15,N#CC1=C(N)Oc2c(cnn2-c2ccc([N+](=O)[O-])cc2[N+](=O)[O-])C1c1ccccc1 (stereo not given),87.7%
16,CN(C)c1ccc(C2CC(c3ccccc3)=NN2/C=C2\SC(=O)NC2=O)cc1 (stereo not given),100%
17,O=C(CCc1nnc2sc(-c3ccccc3)nn12)c1nc2ccccc2[nH]1,87.3%
18,O=C1/C(=C/c2ccc(Br)cc2)COc2ccc(O)c(O)c21,-51.8% (active)
19,COc1ccc(Cn2c(NCCCN(C)C)nc(=O)n(Cc3ccc(F)cc3)c2=O)cc1,85.8%
20,CC[C@H](CO)Nc1nc(NCc2ccccc2)c2ncn(C(C)C)c2n1,85%

row,SMILES,growth
1,Nc1nccc2c1ccn2-c1ccc(NC(=O)c2ccc(N3CCOCC3)c(C(F)(F)F)c2)cc1,27.6%
2,O=C1/C(=N/O)CCc2ccccc21,109%
3,O=C([C@H]1C[C@H]1c1ccc(S(F)(F)(F)(F)F)cc1)N1CCN(c2cc(Cl)ccc2C(F)(F)F)CC1,58.9%
4,O=C(CN1C(=O)S/C(=C\c2ccccc2)C1=O)Nc1ccc(C(=O)/C=C/c2cc3ccccc3nc2Cl)cc1,63.1%
5,COc1ccc(-c2nc(-c3cn(C)c4ncccc34)cs2)cc1,-6.3% [100 µM] (active)
6,Cc1ccccc1N1C(=O)c2cc(S(N)(=O)=O)c(Cl)cc2NC1C (stereo not given),119%
7,COc1ccc(OC)c([N+](=O)[O-])c1C=O,81.9%
8,CC(C)Nc1cc(-c2c[nH]c(C(=O)N[C@H](CO)c3cccc(Cl)c3)c2)c(Cl)cn1,43.6%
9,Cc1ccc(C23CCC(=O)N2CCc2cncn23)cc1 (stereo not given),85.2%
10,Nc1c(Br)cc(O)c2c1C(=O)c1ccccc1C2=O,-9.43% (active)
11,O=C(NO)c1ccc(Cn2c(=O)n(-c3ccccc3)c(=O)c3ccccc32)cc1,16.9%
12,N=C(N)c1ccc(-c2ccc(-c3ccc(Cl)cc3)o2)o1,-21.5% (active)
13,CN(C)CCCn1c2c(c3cc(-c4cccc(S(N)(=O)=O)c4)ccc3c1=O)C(=O)c1ccccc1-2,88.5%
14,CN(C)Cc1c(-c2ccccc2)[nH]c2ccccc12,103%
15,COc1cc2ncn3c(=O)c4c5c(sc4nc3c2cc1OC)CCCCC5,107%
16,C#Cc1ccc(-n2c(/C=C/c3ccc4ccccc4c3)nc3ncccc3c2=O)cc1,-16.1% (active)
17,COc1ccc(C(=O)N/N=C/c2cc(C(F)(F)F)ccc2Cl)cc1,53.2%
18,CC(C)CCSC1=CC(=O)c2ccccc2C1=O,-84.1% (active)
19,CCCCN1C(=O)/C(=c2\sc3n(c2=O)C2C(NN=3)N(CC)C(=O)N2CC)c2cccc(C)c21 (stereo not given),12.4%
20,Nc1nc2c(c(=O)[nH]1)C1(C(=O)Nc3ccccc31)c1c(nc(N)[nH]c1=O)N2,101%
